Among all 310,000 compounds or so, about 14,000 (4.5%) showed an effect of 50% or more. Effects have a minus sign here. The list comes from a sample in which strong results are over-represented; it also holds similar structures and randomly drawn compounds.
These molecules were tested against human ether-à-go-go-related gene (hERG) potassium channel (human, UniProt Q12809) (assay: primary screen, population patch clamp on CHO cells stably expressing hERG; higher = less effect of the substance).
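Further: peak tail current of the secondary pulse compared with the same well before compound.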

human ether-à-go-go-related gene (hERG) potassium channel, sequence (Q12809 whole entry, looked up): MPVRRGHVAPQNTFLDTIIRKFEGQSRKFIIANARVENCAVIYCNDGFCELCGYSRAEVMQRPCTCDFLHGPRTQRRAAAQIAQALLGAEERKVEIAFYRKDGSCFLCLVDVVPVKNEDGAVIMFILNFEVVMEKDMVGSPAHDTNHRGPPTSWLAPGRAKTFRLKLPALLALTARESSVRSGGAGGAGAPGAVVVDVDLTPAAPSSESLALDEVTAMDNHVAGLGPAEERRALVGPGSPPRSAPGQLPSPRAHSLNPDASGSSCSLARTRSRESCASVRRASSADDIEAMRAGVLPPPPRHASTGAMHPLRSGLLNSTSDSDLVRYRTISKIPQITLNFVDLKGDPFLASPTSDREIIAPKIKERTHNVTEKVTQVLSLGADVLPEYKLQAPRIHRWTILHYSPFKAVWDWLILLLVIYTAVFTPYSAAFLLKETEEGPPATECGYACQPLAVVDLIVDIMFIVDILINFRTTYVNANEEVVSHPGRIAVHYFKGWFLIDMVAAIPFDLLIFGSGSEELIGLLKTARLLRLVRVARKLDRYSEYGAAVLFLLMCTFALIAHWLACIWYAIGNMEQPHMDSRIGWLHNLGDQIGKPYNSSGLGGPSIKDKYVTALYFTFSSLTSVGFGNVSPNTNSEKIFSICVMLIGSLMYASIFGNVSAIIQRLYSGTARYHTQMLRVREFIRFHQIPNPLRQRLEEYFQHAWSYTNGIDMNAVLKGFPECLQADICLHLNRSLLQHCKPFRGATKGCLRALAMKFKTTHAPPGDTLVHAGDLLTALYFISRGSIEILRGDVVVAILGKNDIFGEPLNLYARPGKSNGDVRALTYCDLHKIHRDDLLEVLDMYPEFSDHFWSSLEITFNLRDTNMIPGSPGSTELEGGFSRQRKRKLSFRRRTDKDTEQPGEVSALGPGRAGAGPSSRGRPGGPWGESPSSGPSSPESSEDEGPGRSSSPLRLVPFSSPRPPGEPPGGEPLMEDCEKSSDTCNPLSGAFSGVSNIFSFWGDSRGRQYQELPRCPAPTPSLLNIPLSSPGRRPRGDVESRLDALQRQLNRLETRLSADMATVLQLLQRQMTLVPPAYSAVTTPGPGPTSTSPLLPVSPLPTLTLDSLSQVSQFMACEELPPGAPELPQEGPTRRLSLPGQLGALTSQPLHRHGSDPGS

Structure (SMILES)	hERG current change (%, negative = inhibition) at 10uM [%]
COc1ccc(/C=N/NC(=O)c2ccc(Cn3cc([N+](=O)[O-])cn3)o2)cc1O	15.8
CCN1CCCC1CNc1ncnc2c1[nH]c1ccc(Cl)cc12 (stereo not shown)	-77.1
CC1=C(C(=O)OCc2ccccc2)C(c2ccsc2)NC(=O)N1C (stereo not shown)	-37.7
Cc1cc(C)n(-c2ccc(C(=O)N3CCC(CO)(Cc4ccccc4)CC3)cc2)n1	9.21
O=C(CSc1nc2ccc(NC(=O)C3CCCCC3)cc2s1)NCC1CCCO1 (stereo not shown)	2.42
O=S(=O)(c1ccc(Nc2ccc3c(c2)OCO3)nc1)N1CCOCC1	-13.2
Cl.Clc1ccc(CN2C3=NCCCN3c3ccccc32)cc1Cl	-76.3
CS(=O)(=O)c1nc(-c2ccccc2)cc(-c2ccccc2)c1C#N	8.33
COc1ccc(C(=O)NC(=S)NCc2cccnc2)cc1Cl	-1.7
O=C(OCC1OC(n2ccc(=O)[nH]c2=O)C(O)C1OC(=O)c1ccccc1)c1ccccc1 (stereo not shown)	-67.9
CCOc1ccc(NC(=O)C(C)Oc2ccc(C#N)cc2)cc1S(=O)(=O)N1CCCC1 (stereo not shown)	-62.1
COc1ccc(N2C(=O)c3ccc(NC(C)=O)cc3C2=O)cc1	20.2
O=C(O)c1ccc2ccccc2c1O.OCc1cc(C(O)CNCCCCCCOCCCCc2ccccc2)ccc1O (stereo not shown)	-45.5
O=C(CSc1ccc(F)cc1)N1CCOCC1	16.2
COc1ccccc1N1C(=O)c2ccc(C(=O)Nc3cccc(C(C)=O)c3)cc2C1=O	1.69
CC(C)CC(=O)N1CCC(N2CCN(c3ccccc3)CC2)CC1	-12
O=C(COc1ccc(Br)cc1)Nc1ccccc1C(=O)NC1CC1	-6.57
Cc1nc(NCCCn2ccnc2)c2ccccc2n1.Cl	3.46
CC(=O)COc1ccc2c(-c3ccccc3)cc(=O)oc2c1	-1.91
CCOC(=O)C1CCN(C(=O)c2sc3nc(C)nc(N4CCC(C)CC4)c3c2C)CC1	-52.7
CCCc1nc2oc3c(NCc4ccccn4)ncnc3c2c2c1COC(C)(C)C2	-17.8
Cc1ccc(C(=O)OCC(=O)c2ccc(CC(=O)N3CCOCC3)s2)cc1C	-31.2
Cc1oc(C2CC2)cc1C(=O)O	-9.52
Cc1cccc(CN2CCN(c3nc4nonc4nc3NC3CC3)CC2)c1	-4.44
CCN(CC)CC(O)Cn1c2ccccc2c2ccccc21 (stereo not shown)	-16
